Measurements: PubChem BioAssay AID1159580 (chemical genetic matrix, 2015)
Screen size: about 5,500 compounds; about 2,000 (36%) were called active. Inconclusive results (about 18%) are left out. No stated cut-off is given here; in the data, active means normalized growth mostly below about 0.91 (no sharp cut-off); inconclusive means no clear call, values can overlap the other calls; inactive means mostly above about 0.92. The list shows a part of the results.

Assay: chemical genetic growth profiling, strain panel (AID 1159580);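 further: tested at 20 µM; growth read once vehicle control cultures reached saturation at 30 °C; 1 = growth at the plate median or of vehicle wells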
Details: growth OD
[1] = S. cerevisiae deletion strains, locus YAL013W, strain DEP1, stronger effect = lower value
[2] = S. cerevisiae deletion strains, locus YBR229C, strain ROT2, stronger effect = lower value
[3] = S. cerevisiae deletion strains, locus YDL101C, strain DUN1, stronger effect = lower value
[4] = S. cerevisiae deletion strains, locus YDL134C, strain PPH21, stronger effect = lower value
[5] = S. cerevisiae deletion strains, locus YDR150W, strain NUM1, stronger effect = lower value
[6] = S. cerevisiae deletion strains, locus YEL061C, strain CIN8, stronger effect = lower value
[7] = S. cerevisiae deletion strains, locus YGR078C, strain PAC10, stronger effect = lower value
[8] = S. cerevisiae deletion strains, locus YHR030C, strain SLT2, stronger effect = lower value
[9] = S. cerevisiae deletion strains, locus YHR087W, strain rtc3, stronger effect = lower value
[10] = S. cerevisiae deletion strains, locus YJL187C, strain SWE1, stronger effect = lower value
[11] = S. cerevisiae deletion strains, locus YJR043C, strain POL32, stronger effect = lower value
[12] = S. cerevisiae deletion strains, locus YJR075W, strain HOC1, stronger effect = lower value
[13] = S. cerevisiae deletion strains, locus YLR039C, strain RIC1, stronger effect = lower value
[14] = S. cerevisiae deletion strains, locus YLR058C, strain SHM2 (second series), stronger effect = lower value
[15] = S. cerevisiae deletion strains, locus YLR085C, strain ARP6, stronger effect = lower value
[16] = S. cerevisiae deletion strains, locus YLR262C, strain YPT6, stronger effect = lower value
[17] = S. cerevisiae deletion strains, locus YML094W, strain GIM5, stronger effect = lower value
[18] = S. cerevisiae deletion strains, locus YMR219W, strain ESC1, stronger effect = lower value
[19] = S. cerevisiae deletion strains, locus YMR263W, strain SAP30, stronger effect = lower value
[20] = S. cerevisiae deletion strains, locus YMR307W, strain GAS1, stronger effect = lower value
[21] = S. cerevisiae deletion strains, locus YNL153C, strain GIM3, stronger effect = lower value
[22] = S. cerevisiae deletion strains, locus YNL298W, strain CLA4 (second series), stronger effect = lower value
[23] = S. cerevisiae deletion strains, locus YNL322C, strain KRE1, stronger effect = lower value
[24] = S. cerevisiae deletion strains, locus YNR030W, strain Alg12, stronger effect = lower value
[25] = S. cerevisiae deletion strains, locus YPL055C, strain LGE1, stronger effect = lower value
[26] = S. cerevisiae deletion strains, locus YPL241C, strain CIN2, stronger effect = lower value
[27] = S. cerevisiae deletion strains, locus YPR135W, strain CTF4, stronger effect = lower value
[28] = S. cerevisiae deletion strains, locus YAL040C, strain CLN3, stronger effect = lower value
[29] = S. cerevisiae deletion strains, locus YCL061C, strain MRC1 (second series), stronger effect = lower value
[30] = S. cerevisiae deletion strains, locus YDR363W, strain ESC2, stronger effect = lower value
[31] = S. cerevisiae deletion strains, locus YER002W, strain NOP16, stronger effect = lower value
[32] = S. cerevisiae deletion strains, locus YNL175C, strain NOP13, stronger effect = lower value
[33] = S. cerevisiae deletion strains, locus YNL197C, strain WHI3, stronger effect = lower value
[34] = S. cerevisiae deletion strains, locus YNL224C, strain SQS1, stronger effect = lower value
[35] = S. cerevisiae deletion strains, locus YOR083W, strain WHI5 (second series), stronger effect = lower value

Measured: normalized growth

Cn1c(=S)[nH]c2cc(C(F)(F)F)ccc21
inactive: [1] 0.977 | [2] 0.987 | [3] 0.968 | [4] 0.979 | [5] 0.959 | [7] 0.975 | [8] 0.767 | [9] 1 | [10] 0.98 | [11] 0.978 | [12] 1.02 | [14] 0.974 | [17] 0.911 | [18] 0.987 | [19] 0.966 | [20] 0.718 | [21] 0.997 | [23] 0.998 | [24] 0.946 | [25] 0.866 | [26] 0.925 | S. cerevisiae strains, strain wild type, stronger effect = lower value 0.969
active: [6] 0.888 | [13] 0.538 | [15] 0.378 | [16] 0.733 | [22] 0.803 | [27] 0.617

O=c1[nH]c2cc(C(F)(F)F)ccc2n1-c1cc(C(F)(F)F)ccc1O
inactive: [1] 1.02 | [28] 0.998 | [29] 1.01 | [5] 1.01 | [30] 1.01 | [31] 1.02 | [7] 1.03 | [20] 1.02 | [32] 0.961 | [33] 0.995 | [34] 0.998 | [35] 0.903 | [25] 1.01

FC(F)(F)c1ccc2[nH]c(=S)[nH]c2c1
inactive: [1] 0.995 | [2] 0.996 | S. cerevisiae deletion strains, locus YCL061C, strain MRC1, stronger effect = lower value 0.983 | [3] 0.983 | [4] 0.99 | [5] 0.986 | [6] 0.998 | [7] 0.982 | S. cerevisiae deletion strains, locus YGR229C, strain SMI1, stronger effect = lower value 1 | [8] 0.89 | [9] 0.999 | [10] 0.997 | [11] 0.986 | [12] 1.01 | [13] 0.952 | [14] 0.994 | [15] 0.955 | [16] 0.963 | [17] 0.905 | [18] 1 | [19] 1.02 | S. cerevisiae deletion strains, locus YNL128W, strain TEP1, stronger effect = lower value 0.993 | [21] 1 | [22] 0.979 | [23] 0.997 | [24] 0.977 | S. cerevisiae deletion strains, locus YOL006C, strain TOP1, stronger effect = lower value 0.997 | [25] 0.98 | [26] 0.966 | [27] 0.779

Cc1ncc([N+](=O)[O-])n1CC(O)CCl (stereo not given)
inactive: S. cerevisiae deletion strains, locus YHR079C, strain IRE1, stronger effect = lower value 0.977 | S. cerevisiae deletion strains, locus YJL095W, strain BCK1, stronger effect = lower value 0.965 | S. cerevisiae deletion strains, locus YJR066W, strain TOR1, stronger effect = lower value 0.956 | S. cerevisiae deletion strains, locus YLR113W, strain HOG1, stronger effect = lower value 0.978 | S. cerevisiae deletion strains, locus YNL183C, strain NPR1, stronger effect = lower value 0.922 | S. cerevisiae deletion strains, locus YOR231W, strain MKK1, stronger effect = lower value 0.97 | S. cerevisiae deletion strains, locus YPL256C, strain CLN2, stronger effect = lower value 0.933

CN(C)C/C=C(/c1ccc(Br)cc1)c1cccnc1
inactive: [28] 0.964 | [29] 0.999 | [30] 0.984 | [31] 0.992 | [20] 1.02 | [32] 0.975 | [33] 1 | [34] 1 | [23] 0.926 | [35] 0.994 | [25] 0.997 | [26] 0.998
